# Results: PubChem BioAssay (NCI)
# Compounds without any hit were thinned out: in the full panel of roughly 83,000, 20% have a hit.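 Note: values are percent growth. 100 is the growth of untreated cells, values between 100 and 0 indicate rising inhibition; between -100 and 0 indicates cell death.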 Values without a mark were called inactive. Calls of active or inactive are those of the source. Rule for the calls: active = growth percent below 10; inactive = the rest.
# Experiments:
# Test in all cases: NCI-60 one-dose screen, 48 h (100 = growth as untreated, 0 = no growth, -100 = all killed)
# Conditions in all cases: 10 µM unless noted
# HCT-15 colon = test system: HCT-15 colon
# HT29 colon = test system: HT29 colon
# SNB-75 CNS = test system: SNB-75 CNS
# SNB-19 CNS = test system: SNB-19 CNS
# U251 CNS = test system: U251 CNS
# PC-3 prostate = test system: PC-3 prostate
# SK-MEL-5 melanoma = test system: SK-MEL-5 melanoma
# UACC-62 melanoma = test system: UACC-62 melanoma
# LOX IMVI melanoma = test system: LOX IMVI melanoma
# SK-MEL-28 melanoma = test system: SK-MEL-28 melanoma
Compound,growth (HCT-15 colon),growth (HT29 colon),growth (SNB-75 CNS),growth (SNB-19 CNS),growth (U251 CNS),growth (PC-3 prostate),growth (SK-MEL-5 melanoma),growth (UACC-62 melanoma),growth (LOX IMVI melanoma),growth (SK-MEL-28 melanoma)
Cn1cc(-c2nonc2-c2c[nH]c3ccccc23)c2ccccc21,16.6%,5.85% (active),-18.2% (active),12.8%,12.4%,20.7%,21.2%,8.21% (active),23.5%,41.6%
COc1ccc(C2=C/C(=C\c3ccc(Cl)cc3)C(=O)N2/N=C/c2ccc(Cl)cc2)cc1,98.8%,86.8%,105%,96.7%,84.5%,91.4%,99.5%,84.4%,99.1%,101%
CCCCCCCCn1ccc2cc(NC(=O)Cn3cc(CN4CCN(CC)CC4)nn3)ccc21,22.5%,-26.4% (active),87.5%,61.4%,5.79% (active),82.6%,78.1%,-78.2% (active),-74.5% (active),80.5%
COc1ccc(C2=CN3CC=CCC3CC2=O)cc1 (stereo not given),108%,84.5%,103%,107%,91.4%,81.9%,96.4%,99.5%,99.8%,112%
COc1ccc(C2C(C#N)=C(N)Oc3c2sc2c(Br)cccc32)cc1 (stereo not given),19.1%,5% (active),11.3%,44.8%,20.4%,25.5%,29.3%,10.6%,29.2%,59.5%
COc1ccc(Cl)cc1Nc1nc(C(F)(F)F)ccc1C(=O)N/N=C/c1ccccc1Cl,0.947% (active),9.32% (active),50%,9.47% (active),-25.8% (active),5.53% (active),3.59% (active),8.19% (active),-13.6% (active),32.5%
CN1CCN(Cc2ccc(NC(=O)c3cncc(C#Cc4cncc5[nH]ncc45)c3)cc2C(F)(F)F)CC1,10.6%,11.1%,20%,45.5%,25.1%,1.19% (active),13.2%,-49.2% (active),-90% (active),-15.2% (active)
CCCCCCCCCCCCCCCCCCOc1ccccc1CC(=O)NCC[N+]1(C)CCOCC1,91.1%,29.8%,46.9%,25.9%,10.1%,-46.4% (active),75%,56.3%,55.5%,74.7%
CCOc1ccc(NC(=O)c2cc(OC)c(OC)c(OC)c2)cc1,31.8%,11.5%,30.5%,49.6%,30.1%,29.9%,28.7%,35.7%,35.5%,66.4%
O=C(N/N=C/c1ccc(Cl)cc1Cl)c1ccc2nc(-c3ccc(Cl)cc3)[nH]c2c1,4.69% (active),1.67% (active),98.4%,4.35% (active),-15.2% (active),-24.9% (active),36.2%,16.8%,-55.9% (active),-9.23% (active)
N/C(=N\c1nc2ccccc2s1)NC(=NC1CCCCC1)NC1CCCCC1,1.34% (active),6.19% (active),23.1%,4.28% (active),-56.2% (active),24.2%,-74.8% (active),52.8%,-100% (active),-73.8% (active)
CC1(C)O[C@H]2OC3CCC(=O)CC3(O)[C@H]2O1 (stereo not given in full),111%,98.6%,95.1%,107%,96.5%,82%,98.8%,107%,96.7%,120%
CCOC(=O)Cn1c(=O)c2c3ccccc3n(C)c2n2nnc(-c3ccccc3)c12,114%,89.1%,105%,115%,87.8%,76.1%,74.1%,72.8%,86.2%,86.6%
COC(=O)c1ccc2c(c1)c1c(C)c3ccncc3c(C)c1n2C,18.6%,12.4%,22%,29%,20.9%,31.8%,14.5%,3.04% (active),4.81% (active),35.4%
COc1cc(OC)cc(C2C(C#N)=C(N)Oc3c2ccc2ccc(O)cc32)c1 (stereo not given),4.56% (active),7.81% (active),72%,26.9%,12.8%,17.6%,-45.6% (active),28.9%,0.698% (active),48.6%
